Where a SMILES comes first, the peptide text is derived from it. The star is where a group is joined. AMC = Cc1cc(=O)oc2cc(N*)ccc12; Cbz = O=C(OCc1ccccc1)*

Phenylethanolamine N-methyltransferase (Homo sapiens), sequence (P11086 whole entry, looked up): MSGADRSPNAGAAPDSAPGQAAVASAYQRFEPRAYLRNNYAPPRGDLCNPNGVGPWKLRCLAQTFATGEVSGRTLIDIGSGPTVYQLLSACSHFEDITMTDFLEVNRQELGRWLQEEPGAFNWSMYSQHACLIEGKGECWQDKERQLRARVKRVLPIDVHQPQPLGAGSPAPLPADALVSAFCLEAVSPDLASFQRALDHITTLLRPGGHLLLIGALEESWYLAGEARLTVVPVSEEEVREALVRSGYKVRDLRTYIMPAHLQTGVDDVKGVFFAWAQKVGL
Nicotinamide N-methyltransferase (Homo sapiens), sequence (P40261 whole entry, looked up): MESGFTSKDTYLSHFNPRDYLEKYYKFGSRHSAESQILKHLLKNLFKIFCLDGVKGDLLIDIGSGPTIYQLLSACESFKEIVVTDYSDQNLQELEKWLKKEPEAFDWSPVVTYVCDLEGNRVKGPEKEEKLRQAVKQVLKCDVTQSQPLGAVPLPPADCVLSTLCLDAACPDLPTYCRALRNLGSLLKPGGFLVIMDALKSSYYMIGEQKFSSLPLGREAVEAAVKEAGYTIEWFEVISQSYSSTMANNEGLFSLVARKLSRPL

The first test addresses Nicotinamide N-methyltransferase (Homo sapiens) (UniProt P40261). Nature of the test: Confirmatory Screen for Target Class Profiling of Small Molecule Inhibitors of Methyltransferases (AID 1745852). The note with it: MTase-Glo luminescence, SAH detection, recombinant enzyme; measured here: NNMT max response; stronger effect = lower value.
Regarding `COc1c2c(c(C)c3c1C(=O)OC3)OC1(C)CC(O)C34OC(OC)(CC(O)C3(C)C1C2)OC4(C)C` (stereo not drawn), the activity was -8.14%.
For `COc1c2cc(c(O[C@@H]3O[C@H](CO)[C@@H](O)[C@H](O)[C@H]3O)c1OC)CCCCC(O)CCc1ccc(O)c-2c1` (stereo partly drawn), the activity was -5.32%.
`Nc1ncnc2c1ncn2[C@H]1O[C@@H](C(=O)N2CCN(CC(=O)Nc3cccc4c3CNC4=O)CC2)[C@H](O)[C@@H]1O`: the activity is -14.5%.
Still for that read-out and setting: the figure for `COc1cc(/C=C/C(=O)O[C@H]2[C@@H]3C=CO[C@@H](O[C@@H]4O[C@H](CO)[C@@H](O)[C@H](O)[C@H]4O)[C@@H]3[C@@]3(CO)O[C@@H]23)ccc1O` is 1.36%; for `C=C1CC/C=C(/CO)C(=O)C[C@@H]2[C@@H]1C[C@@]2(C)COC(C)=O` it is 0.048%; for `CC1=CC(=O)C(=C(C)C)CC2C(C)(O)CCC12O` (stereo not drawn) it is 2.29%.
Still for that read-out and setting: as for `CC1CCCCCCCc2cc(O)cc(O)c2C(=O)O1` (stereo not drawn), the figure is -60.9%.
For the molecule `CC(=O)OC/C(=C/C(=O)O)CC[C@@H]1C(CO)=CC[C@@H]2C(C)(C)CCC[C@@]12C`, the activity was -8.71%.
The same measure, in the same setting: the figure for `COc1cc(/C=C/C(=O)OCC2OC(OC3(CO)OC(CO)C(O)C3O)C(O)C(O)C2O)ccc1O` (stereo not drawn) is -1.16%; for `CC(=O)OC1CC(=O)C2(C)C3CC4=C(OC(C)CC4=O)OC3(C)CCC2C1(C)C` (stereo not drawn) it is -81.2%.
On to `Cc1cc(=O)oc2cc(NC(=O)[C@H](CCC(=O)O)NC(=O)[C@H](CC(C)C)NC(=O)[C@H](CC(C)C)NC(=O)OCc3ccccc3)ccc12` (Cbz-Leu-Leu-Glu-{AMC}), for which the activity is -71.3%.
Same read-out and setting: the figure for `CC1(CO)CC(O)C2(C)CCC3(C)C(=CCC4C5(C=O)CCC(OC6OC(C(=O)O)C(O)C(O)C6OC6OC(C(=O)O)C(O)C(O)C6O)C(C)(C)C5CCC43C)C2C1` (stereo not drawn) is -0.108%; for `CC(=O)c1c(C)cccc1O[C@@H]1O[C@H](CO)[C@@H](O)[C@H](O)[C@H]1O` it is -4.15%.
As for `CCOc1ccc(-c2cc(NC(=O)c3c(F)cccc3F)c(C(=O)O)s2)cc1`, the activity was -5.18%.

A further test has as its target Phenylethanolamine N-methyltransferase (Homo sapiens) (UniProt P11086). The test is described as above. As to conditions: MTase-Glo luminescence, SAH detection, recombinant enzyme; measured here: PNMT max response; stronger effect = lower value.
Consider `COc1c2c(c(C)c3c1C(=O)OC3)OC1(C)CC(O)C34OC(OC)(CC(O)C3(C)C1C2)OC4(C)C` (stereo not drawn), for which the activity is -5.39%.
The same measure, in the same setting: the figure for `COc1c2cc(c(O[C@@H]3O[C@H](CO)[C@@H](O)[C@H](O)[C@H]3O)c1OC)CCCCC(O)CCc1ccc(O)c-2c1` (stereo partly drawn) is -8.72%; for `Nc1ncnc2c1ncn2[C@H]1O[C@@H](C(=O)N2CCN(CC(=O)Nc3cccc4c3CNC4=O)CC2)[C@H](O)[C@@H]1O` it is -35.1%.
Still for that read-out and setting: the figure for `COc1cc(/C=C/C(=O)O[C@H]2[C@@H]3C=CO[C@@H](O[C@@H]4O[C@H](CO)[C@@H](O)[C@H](O)[C@H]4O)[C@@H]3[C@@]3(CO)O[C@@H]23)ccc1O` is -3.15%.
The same measure, in the same setting: the figure for `C=C1CC/C=C(/CO)C(=O)C[C@@H]2[C@@H]1C[C@@]2(C)COC(C)=O` is 1.6%; for `CC1=CC(=O)C(=C(C)C)CC2C(C)(O)CCC12O` (stereo not drawn) it is 1.07%; for `CC1CCCCCCCc2cc(O)cc(O)c2C(=O)O1` (stereo not drawn) it is -64.4%.
Take `CC(=O)OC/C(=C/C(=O)O)CC[C@@H]1C(CO)=CC[C@@H]2C(C)(C)CCC[C@@]12C`: the activity was -5.03%.
On the same count and under the same terms, as for `COc1cc(/C=C/C(=O)OCC2OC(OC3(CO)OC(CO)C(O)C3O)C(O)C(O)C2O)ccc1O` (stereo not drawn), the figure is 3.04%; as for `CC(=O)OC1CC(=O)C2(C)C3CC4=C(OC(C)CC4=O)OC3(C)CCC2C1(C)C` (stereo not drawn), 0.0652%; as for `Cc1cc(=O)oc2cc(NC(=O)[C@H](CCC(=O)O)NC(=O)[C@H](CC(C)C)NC(=O)[C@H](CC(C)C)NC(=O)OCc3ccccc3)ccc12` (Cbz-Leu-Leu-Glu-{AMC}), -1.44%.
Same read-out and setting: the figure for `CC1(CO)CC(O)C2(C)CCC3(C)C(=CCC4C5(C=O)CCC(OC6OC(C(=O)O)C(O)C(O)C6OC6OC(C(=O)O)C(O)C(O)C6O)C(C)(C)C5CCC43C)C2C1` (stereo not drawn) is 1.8%; for `CC(=O)c1c(C)cccc1O[C@@H]1O[C@H](CO)[C@@H](O)[C@H](O)[C@H]1O` it is -3.91%.
Still for that read-out and setting: the figure for `CCOc1ccc(-c2cc(NC(=O)c3c(F)cccc3F)c(C(=O)O)s2)cc1` is -2.03%.

(Values after PubChem BioAssay (NCATS).)
